Species: Homo sapiens
Experiment: Quantitative High-Throughput Screen for Compounds Blocking the Interaction Between CBF-beta and RUNX1 for the Treatment of Acute Myeloid Leukemia: Summary. [Related pubchem assays (depositor defined):AID1477, AID504370, AID504374, AID504375]; call rule not given here
Assay type: functional

Row | SMILES | Potency
1 | NNc1nc2cccnc2n(CCNc2ncc(C(F)(F)F)cc2Cl)c1=O | 126 nM (active)
2 | COC(=O)c1ccc(N=NNc2ccc(C(=O)OC)cc2)cc1 | 112 nM (active)
3 | O=C(O)c1cccc(NC(=S)N/N=C/c2cccc(O)c2)c1 | 141 nM (active)
4 | N[C@@H](CCCCNC(=O)CCCC[C@@H]1SC[C@H]2NC(=O)N[C@H]12)C(=O)O | 398 nM (active)
5 | COC(=O)c1ccc(C)c(-n2c(C)cc(C=O)c2C)c1 | 112 nM (active)
6 | CCOc1ccc(CN(C)CC(=O)Nc2cc(C)c(C)cc2[N+](=O)[O-])cc1.CN(C)C=O | 141 nM (active)
7 | O=C1C2C3C=CC(C4CC34)C2C(=O)N1/N=C/c1cccs1 (stereo not given) | 112 nM (active)
8 | CN1CCCN(C(=O)/C=C/c2ccc(Cl)cc2Cl)CC1 | 126 nM (active)
9 | COc1cc([N+](=O)[O-])cc(/C=N/NC(=O)c2ccc(C)nc2)c1O | 141 nM (active)
10 | c1coc(-c2ccnc3ncnn23)c1 | 100 nM (active)
